The text below walks through data of PubChem BioAssay (EPA / NIEHS).

By AC50 is commonly meant the concentration giving half of the maximal activity seen.

Activity calls are given as the source filed them. The calls were made as follows: active = hit-call score of the fitted dose curve at least 0.9, where 1 is the maximum; inactive = score below 0.9.

Fatty acid synthase (Homo sapiens), sequence (P49327 whole entry, looked up): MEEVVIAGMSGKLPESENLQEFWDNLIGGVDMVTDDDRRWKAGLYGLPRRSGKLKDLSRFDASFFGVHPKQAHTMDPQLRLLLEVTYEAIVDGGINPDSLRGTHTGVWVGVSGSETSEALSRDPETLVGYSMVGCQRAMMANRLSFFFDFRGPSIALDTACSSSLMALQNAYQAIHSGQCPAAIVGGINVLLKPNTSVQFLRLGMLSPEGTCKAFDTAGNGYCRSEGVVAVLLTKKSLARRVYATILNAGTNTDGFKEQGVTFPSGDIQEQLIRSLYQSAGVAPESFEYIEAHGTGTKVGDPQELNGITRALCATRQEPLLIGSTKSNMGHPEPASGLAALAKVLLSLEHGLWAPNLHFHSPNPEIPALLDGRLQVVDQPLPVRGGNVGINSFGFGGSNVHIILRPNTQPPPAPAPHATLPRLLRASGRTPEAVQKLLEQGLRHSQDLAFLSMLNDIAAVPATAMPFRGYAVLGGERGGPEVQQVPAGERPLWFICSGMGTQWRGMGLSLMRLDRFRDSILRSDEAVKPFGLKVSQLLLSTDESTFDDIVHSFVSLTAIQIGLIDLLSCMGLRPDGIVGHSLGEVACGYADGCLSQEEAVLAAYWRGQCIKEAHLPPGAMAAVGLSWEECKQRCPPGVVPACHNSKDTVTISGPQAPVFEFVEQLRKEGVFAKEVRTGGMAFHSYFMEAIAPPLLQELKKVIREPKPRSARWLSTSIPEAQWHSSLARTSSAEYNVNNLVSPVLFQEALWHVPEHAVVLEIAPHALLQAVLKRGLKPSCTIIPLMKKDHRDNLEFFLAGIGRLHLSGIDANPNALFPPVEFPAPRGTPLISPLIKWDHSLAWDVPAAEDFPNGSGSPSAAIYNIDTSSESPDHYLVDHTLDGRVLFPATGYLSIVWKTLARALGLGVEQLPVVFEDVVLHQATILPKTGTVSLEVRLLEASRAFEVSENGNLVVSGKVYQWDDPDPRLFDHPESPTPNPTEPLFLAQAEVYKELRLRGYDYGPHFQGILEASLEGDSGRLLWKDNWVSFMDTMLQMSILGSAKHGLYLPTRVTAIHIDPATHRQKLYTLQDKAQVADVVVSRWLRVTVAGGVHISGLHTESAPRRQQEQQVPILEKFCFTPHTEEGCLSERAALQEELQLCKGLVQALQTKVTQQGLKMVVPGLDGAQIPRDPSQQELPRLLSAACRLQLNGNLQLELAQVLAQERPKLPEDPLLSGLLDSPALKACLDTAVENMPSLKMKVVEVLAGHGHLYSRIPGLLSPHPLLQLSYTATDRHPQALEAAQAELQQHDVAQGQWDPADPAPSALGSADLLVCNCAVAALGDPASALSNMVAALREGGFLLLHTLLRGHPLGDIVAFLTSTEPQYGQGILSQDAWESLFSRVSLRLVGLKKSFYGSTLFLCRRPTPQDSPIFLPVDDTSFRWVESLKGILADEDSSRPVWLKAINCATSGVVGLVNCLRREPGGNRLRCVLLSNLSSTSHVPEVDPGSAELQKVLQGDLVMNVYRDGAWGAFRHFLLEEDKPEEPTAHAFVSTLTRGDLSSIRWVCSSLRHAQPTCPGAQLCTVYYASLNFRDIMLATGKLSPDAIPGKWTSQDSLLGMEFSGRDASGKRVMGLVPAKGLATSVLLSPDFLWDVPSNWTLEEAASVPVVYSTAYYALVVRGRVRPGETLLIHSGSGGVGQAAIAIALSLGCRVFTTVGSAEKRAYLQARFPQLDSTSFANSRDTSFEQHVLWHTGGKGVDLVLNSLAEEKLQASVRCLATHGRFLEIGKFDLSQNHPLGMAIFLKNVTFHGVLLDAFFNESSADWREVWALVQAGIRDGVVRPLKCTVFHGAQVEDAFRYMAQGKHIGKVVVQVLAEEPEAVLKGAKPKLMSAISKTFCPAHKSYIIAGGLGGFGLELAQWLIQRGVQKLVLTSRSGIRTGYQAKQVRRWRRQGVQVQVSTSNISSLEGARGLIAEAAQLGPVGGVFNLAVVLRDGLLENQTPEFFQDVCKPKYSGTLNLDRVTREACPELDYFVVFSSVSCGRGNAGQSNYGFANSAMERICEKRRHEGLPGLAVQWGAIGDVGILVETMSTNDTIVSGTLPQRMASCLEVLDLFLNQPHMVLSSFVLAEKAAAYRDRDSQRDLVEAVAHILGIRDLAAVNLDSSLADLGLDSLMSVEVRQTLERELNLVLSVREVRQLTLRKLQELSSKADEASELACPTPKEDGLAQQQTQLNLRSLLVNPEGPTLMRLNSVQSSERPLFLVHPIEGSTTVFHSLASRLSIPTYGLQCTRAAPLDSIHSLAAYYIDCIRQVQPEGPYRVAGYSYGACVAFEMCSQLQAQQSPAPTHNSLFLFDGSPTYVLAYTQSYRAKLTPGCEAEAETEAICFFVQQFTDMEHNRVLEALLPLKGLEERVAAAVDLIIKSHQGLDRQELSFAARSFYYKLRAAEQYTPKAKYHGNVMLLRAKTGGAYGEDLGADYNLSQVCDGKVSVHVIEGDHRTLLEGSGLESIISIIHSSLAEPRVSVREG

Read-out in the assay: Fatty acid synthase (Homo sapiens) (UniProt P49327)
The experiment in a line: LTEA_HepaRG_FASN: Life Technologies and Expression Analysis (LTEA) Assay for Fatty Acid Synthase (FASN) using HepaRG (AID 2283448). The conditions noted are these: mRNA level, 48 h; actives raise or lower the signal. Here is the method:
LTEA_HepaRG is a cell based, multiplexed-readout assay that uses HepaRG, a human liver cell line, with measurements taken at 48 hours after chemical dosing on a 96-well plate.LTEA_HepaRG_FASN is one of 102 assay component(s) measured in the LTEA HepaRG cell culture assay. It is a marker of Steatosis.Data from the assay component LTEA_HepaRG_FASN was analyzed into 1 endpoint. This assay endpoint, LTEA_HepaRG_FASN, was analyzed with bidirectional fitting relative to DMSO as the negative control and baseline of activity. Using a type of inducible reporter, measures of mRNA induction for gain or loss-of-signal activity can be used to understand regulation of transcription factor activity. To generalize the intended target to other relatable targets, this assay endpoint is annotated to the lyase intended target family, where the subfamily is fatty acid synthase.
A total of 1060 chemcials from the ToxCast library were tested in eight-point concentration-response experiments. Cell culture and cytotoxicity assays were conducted at Thermo Fisher Scientific's Custom Services facility (Madison, WI). A single lot of human HepaRG cells (Thermo Fisher Scientific, Frederick, MD) was used for the cell culture experiments. 96-well format collagen type I coated plates of human HepaRG cells were prepared using established methods. Briefly, cryopreserved HepaRG cells were thawed, plated at a density of approximately 100,000 cells/well in HepaRG Thaw, Plate, and General Purpose media (HPRG770, Thermo Fisher Scientific), and incubated for 48 hours. 0.5% DMSO was selected as vehicle control to balance the requisite need of DMSO in HepaRG cultures to maintain differentiation (for example, baseline metabolism, proportions of hepatocytes vs. cholangiocytes), while enabling further hepatic receptor pathway activation (for example, PXR and CAR) in response to chemical exposure. 48 hours after plating, the culture medium was replaced with HepaRG Serum-Free Incudtion Media. Cells were exposed to each test chemical in duplicate and maintained in CO2 incubators for another 48 hours. Chemical plates were thawed to room temperature and 200x concentrations of treatment groups were prepared. 8-point conentration-reponse curves were made with the highest exposure at 100 uM, followed by half-log dilutions, all in 0.5% DMSO. Each test plate contained variouse controls, induction positive controls (1mM phenobarbital), cytotoxicity positive controls ([…] aflatoxin B1), vehicle controls (0.5% DMSO), and total lysis controls (0.5% DMSO). Cell morphology images were taken using an Essen IncuCyte FLR automated microscope, with six 96-well plates imaged in about 24 minutes. Images were captured and exported and JPEG files. Spent culture media was transfered to black-well plates for the LDH assay, and remaining media was sorted at -80 C for later use. Cells were treated with RLT buffer and frozen until shipped for gene expression analysis. Total RNA was isolated from the cell suspension in 75 uL of Buffer RLT (Qiagen, Germantown, MD 20874) by Quintiles/Expression Analysis (Durham, NC) using a custom isolation procedure. Total RNA from each plate well was transferred to a preamplification plate. Fluidigm's 96.96 Dynamic ArrayTM (Fluidigm, Amsterdam, the Netherlands) technology was used for gene expression analyses by quantitative reverse transcription polymerase chain reaction (qRT-PCR, performed by Quintiles/Expression Analysis, Durham, NC)89. Standard TaqManTM Assays (Applied Biosystems/ThermoFisher Scientific, Foster City, CA) were used to assess the expression of 93 genes selected based on their selectivity and sensitivity to important hepatic receptors known to be modulated by environmental chemicals; importance in human hepatocyte functionality; and hepatotoxicity. […]
As to `c1ccc2[nH]c(-c3cscn3)nc2c1`, the molecule was called inactive.

As for `COCCO`, the molecule was called inactive.

As to `CC(C)(c1ccc(O)cc1)c1ccc(O)cc1`, the result was inactive.

For `COC(=O)c1ccccc1C(=O)O`, the molecule was classed as inactive.

With `O=C(Nc1ccc([N+](=O)[O-])cc1Cl)c1cc(Cl)ccc1O`, the AC50 is 2.94 µM (active).

For `CCCCC(CC)COC(=O)c1ccccc1C(=O)O` (stereo not given), the molecule was classed as inactive.

Turning to `CCCN(CCC)C(=O)SCC`, the molecule was called inactive.

Turning to `C=CCOC(Cn1ccnc1)c1ccc(Cl)cc1Cl` (stereo not given), the AC50 is 38.3 µM (active).

Regarding `O=C(O)c1ccccc1`, the result was inactive.

In the case of `COC(=O)CSc1cc(N=c2sc(=O)n3n2CCCC3)c(F)cc1Cl`, the result was inactive.

In the case of `CCCCOC(=O)C(C)Oc1ccc(Oc2ccc(C(F)(F)F)cn2)cc1` (stereo not given), the molecule was classed as inactive.

In the case of `OB(O)O`, the molecule was called inactive.

As for `CC(C)(C)[C@@H](O)[C@@H](Cc1ccc(Cl)cc1)n1cncn1`, the AC50 was 50 µM (active).

As for `CC(C)CCCCCCc1ccc(O)cc1`, the result was inactive.

On to `C[C@]12C[C@H](O)[C@H]3[C@@H](CCC4=CC(=O)CC[C@@]43C)[C@@H]1CC[C@@H]2C(=O)CO`, for which the result was inactive.

Consider `C[C@]12CC[C@@H]3c4ccc(O)cc4C[C@@H](CCCCCCCCCS(=O)CCCC(F)(F)C(F)(F)F)[C@H]3[C@@H]1CC[C@@H]2O` (stereo not given in full), for which the call was inactive.

On to `CCCCOC(=O)[C@@H](C)Oc1ccc(Oc2ccc(C(F)(F)F)cn2)cc1`, for which the call was inactive.

Regarding `N[C@@H](Cc1cc(I)c(Oc2ccc(O)c(I)c2)c(I)c1)C(=O)O`, the call was inactive.

Take `CCNc1nc(N)nc(Cl)n1`: the molecule was classed as inactive.

On to `C#CCOC(=O)[C@@H](C)Oc1ccc(Oc2ncc(Cl)cc2F)cc1`, for which the AC50 is 13.3 µM (active).

As for `CCCOC(=O)NCCCN(C)C`, the result was inactive.

`CCOC(=O)C(C)Oc1ccc(Oc2cnc3cc(Cl)ccc3n2)cc1` (stereo not given): the AC50 was 43 µM (active).

For `c1ccc(Nc2ccccc2)cc1`, the result was inactive.

In the case of `CCCCOCCOCCOCc1cc2c(cc1CCC)OCO2`, the molecule was called inactive.

Consider `CCN(Cc1c(F)cccc1Cl)c1c([N+](=O)[O-])cc(C(F)(F)F)cc1[N+](=O)[O-]`, for which the AC50 was 50 µM (active).

Turning to `CN(C)C(=O)Nc1ccc(Cl)c(Cl)c1`, the AC50 is 20.3 µM (active).

For the molecule `CCC(C)OC(=O)N1CCCCC1CCO` (stereo not given), the call was inactive.

As to `CCCCCCC(C)OC(=O)COc1nc(F)c(Cl)c(N)c1Cl` (stereo not given), the result was inactive.

For `CCCOC(=O)c1ccc(C(=O)OCCC)nc1`, the molecule was called inactive.

`CCCN(CCC)c1c([N+](=O)[O-])cc(C(F)(F)F)c(N)c1[N+](=O)[O-]`: the AC50 is 50 µM (active).

With `CCOC(=O)c1ccc(O)cc1`, the molecule was classed as inactive.

Turning to `CSC(=O)c1cccc2nnsc12`, the call was inactive.

Turning to `CC(=O)[C@H]1CC[C@H]2[C@@H]3CCC4=CC(=O)CC[C@]4(C)[C@H]3CC[C@]12C`, the AC50 was 82.1 µM (active).

For the molecule `C#C[C@]1(O)CC[C@H]2[C@@H]3CCC4=CC(=O)CC[C@@H]4[C@H]3CC[C@@]21CC`, the outcome was inactive.

With `O=C(c1ccc(O)cc1O)c1ccc(O)cc1O`, the molecule was called inactive.

Take `O=C(O)C1(C(=O)Nc2ccc(Cl)cc2Cl)CC1`: the AC50 is 69.8 µM (active).

Turning to `CCOC(=O)NCCOc1ccc(Oc2ccccc2)cc1`, the AC50 was 50 µM (active).

As to `O=C(c1ccccc1)C1CCCCC1`, the molecule was classed as inactive.

Take `COC(=O)c1ccc(I)cc1S(=O)(=O)NC(=O)Nc1nc(C)nc(OC)n1`: the result was inactive.

Turning to `CCCCCOC(=O)COc1cc(N2C(=O)C3=C(CCCC3)C2=O)c(F)cc1Cl`, the call was inactive.
